Assay results as given in PubChem BioAssay (NCI).
The panel holds about 83,000 compounds, 20% with a hit somewhere; the sample as a whole holds those more often.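 Step 1: grow cells in 96-well plates. Step 2: add test compound at a single concentration. Step 3: incubate 48 h. Step 4: record percent growth.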 The source made the active and inactive calls. Rule for the calls: active = growth percent below 10; inactive = the rest.

What was measured:
Experiment in all cases: NCI-60 one-dose screen, 48 h (100 = growth as untreated, 0 = no growth, -100 = all killed)
Details in all cases: 10 µM unless noted
[1] = tested on: SK-MEL-2 melanoma
[2] = tested on: EKVX NSCLC
[3] = tested on: SN12C renal
[4] = tested on: UO-31 renal
[5] = tested on: TK-10 renal
[6] = tested on: CAKI-1 renal
[7] = tested on: A498 renal
[8] = tested on: CCRF-CEM leukemia
[9] = tested on: MOLT-4 leukemia
[10] = tested on: SR leukemia
[11] = tested on: RPMI-8226 leukemia
[12] = tested on: OVCAR-8 ovarian
[13] = tested on: OVCAR-4 ovarian
[14] = tested on: SK-OV-3 ovarian
[15] = tested on: IGROV1 ovarian
[16] = tested on: OVCAR-3 ovarian
[17] = tested on: HS 578T breast
[18] = tested on: NCI/ADR-RES ovarian
[19] = tested on: OVCAR-5 ovarian
[20] = tested on: ACHN renal

Measured: growth

COc1ccc(/C=C(\C#N)c2cc(OC)c3c(c2)OCO3)cc1
inactive: [1] 43.6% | [2] 50.4% | [3] 23.8% | [4] 39.9% | [5] 49.6% | [6] 40.7% | [7] 35.5% | [8] 14.7% | [11] 28.6% | [12] 24.3% | [13] 39% | [15] 16.3% | [17] 28.5%
active: [9] 7.91% | [10] 1.82% | [14] 8.7% | [16] -42.7% | [18] 7.74%

S=C1CC(=S)NC(=S)N1
inactive: [1] 107% | [2] 107% | [3] 96.1% | [4] 88% | [5] 110% | [6] 101% | [7] 90.2% | [8] 105% | [9] 95.3% | [10] 109% | [11] 122% | [12] 104% | [19] 110% | [13] 99% | [14] 111% | [15] 96.7% | [16] 116% | [17] 101% | [18] 105%

COc1ccc2c(c1)C(c1cc(OC)c3c(c1)OCO3)C1=C(COC1=O)N2 (centres undefined)
inactive: [1] 33.2% | [2] 41.1% | [3] 28% | [4] 62% | [5] 60.8% | [6] 51.1% | [7] 30% | [9] 16.5% | [11] 22.1% | [12] 19% | [13] 41.2% | [14] 16.2% | [15] 28.8% | [17] 21%
active: [8] 7.1% | [10] 6.1% | [16] -44% | [18] 2.82%

Cc1ccc(CSC(=N)N)cc1C
inactive: [1] 125% | [2] 100% | [3] 104% | [4] 87.7% | [5] 102% | [20] 107% | [7] 103% | [11] 78.7% | [12] 109% | [19] 114% | [13] 101% | [14] 111% | [15] 106% | [16] 116% | [17] 103% | [18] 98.8%

CN(C)CCCC(C#N)c1ccccc1 (centres undefined)
inactive: [1] 109% | [2] 118% | [3] 101% | [4] 104% | [5] 100% | [6] 117% | [7] 107% | [8] 105% | [9] 91.6% | [10] 96.2% | [11] 108% | [12] 112% | [19] 117% | [13] 113% | [15] 132% | [16] 117% | [17] 121% | [18] 108%

COC(=O)C1CCCN1C(=O)[C@@H]1CCCN1C(=O)[C@H](Cc1c[nH]c2ccccc12)NC(=S)Nc1cc(C(F)(F)F)cc(C(F)(F)F)c1 (some centres undefined)
active: [10] 0.677%
inactive: [1] 67.5% | [2] 49.8% | [3] 65.5% | [4] 49.7% | [5] 56.7% | [6] 33.7% | [7] 65.4% | [8] 24% | [9] 27% | [11] 36.6% | [12] 42.7% | [13] 61.1% | [14] 87.4% | [15] 47.1% | [16] 57.2% | [17] 65.4% | [18] 52.6%

COc1ccc(-c2c(-c3cc(OC)c4c(c3)OCO4)noc2N)cc1
inactive: [1] 53.4% | [2] 44.6% | [3] 22.9% | [4] 36.1% | [5] 54.8% | [6] 38.7% | [7] 23.6% | [8] 14.1% | [11] 23.8% | [13] 34.4% | [15] 14.6% | [17] 28% | [18] 13.8%
active: [9] 4.69% | [10] -7.43% | [12] 9.5% | [14] 4.02% | [16] -47.3%

Cc1cc(C(C)(C)C)ccc1S
inactive: [1] 93.4% | [2] 123% | [3] 100% | [4] 90.3% | [5] 107% | [6] 93.1% | [7] 92.8% | [8] 96% | [9] 81.3% | [10] 93.4% | [11] 104% | [12] 111% | [13] 99.2% | [14] 105% | [15] 109% | [16] 111% | [17] 101% | [18] 112%

COc1ccc2c(c1)OC1=C(C(=O)OC1)C2c1cc(OC)c2c(c1)OCO2 (centres undefined)
active: [9] 5.79% | [10] -7% | [14] 8.55% | [16] -51.3%
inactive: [1] 43.2% | [2] 51.2% | [3] 23.8% | [4] 41.6% | [5] 47.3% | [6] 42.7% | [7] 24.2% | [8] 16.3% | [11] 28.3% | [12] 20.2% | [13] 39.8% | [15] 21.1% | [17] 14.9% | [18] 13.6%

COc1ccc2c(c1)NC1=C(C(=O)OC1)C2c1cc(OC)c2c(c1)OCO2 (centres undefined)
active: [10] 2.24% | [16] -44.9% | [18] 1.91%
inactive: [1] 54.6% | [2] 52.2% | [3] 26.4% | [4] 57.5% | [5] 58.3% | [6] 43.4% | [7] 18.5% | [8] 10.1% | [9] 11.6% | [11] 25.1% | [12] 20.7% | [13] 46% | [14] 13% | [15] 24.4% | [17] 14%

Clc1ccccc1-c1nc2ccccc2[nH]1
active: [18] -4.71%
inactive: [1] 116% | [2] 90.3% | [3] 116% | [4] 95.1% | [5] 121% | [6] 77.5% | [7] 110% | [8] 91% | [9] 110% | [10] 116% | [11] 74% | [12] 106% | [19] 54.4% | [13] 96.9% | [14] 103% | [15] 108% | [16] 102% | [17] 113%

OCc1ncc(-c2ccccc2)s1
inactive: [1] 113% | [2] 87.8% | [3] 121% | [4] 97.9% | [5] 110% | [6] 81.8% | [7] 116% | [8] 90.6% | [9] 110% | [10] 107% | [11] 87.6% | [12] 107% | [19] 92.2% | [13] 97.5% | [14] 99.4% | [15] 113% | [16] 101% | [17] 108% | [18] 22.1%

COc1cc(C2C3=C(COC3=O)Nc3cc4c(cc32)CCC4)cc2c1OCO2 (centres undefined)
active: [10] 5.8% | [16] -47.9% | [18] -16.6%
inactive: [1] 54.4% | [2] 45.4% | [3] 30.9% | [4] 53.5% | [5] 67.4% | [6] 37.2% | [7] 25.6% | [8] 10.3% | [9] 19.6% | [11] 23.2% | [12] 24.5% | [13] 43.5% | [14] 17.4% | [15] 23.2% | [17] 28.4%

NC(=N\N=C/c1ccc(O)cc1)/C(N)=N\N=C/c1ccc(O)cc1
inactive: [1] 59% | [2] 65.5% | [3] 74.2% | [4] 28.5% | [5] 83.4% | [6] 41.5% | [7] 84.5% | [8] 10.8% | [10] 33.7% | [11] 65.3% | [12] 73.9% | [13] 74.4% | [14] 82.6% | [15] 79.4% | [16] 92% | [17] 99% | [18] 58.5%
active: [9] -8.61%

CN(C)CC(C(=O)c1ccccc1)c1ccccc1 (centres undefined)
inactive: [1] 34.7% | [2] 89.6% | [3] 31.2% | [4] 41.3% | [7] 99.7% | [19] 59.3% | [13] 43.1% | [14] 88.4% | [15] 48.6% | [17] 60.5% | [18] 17.1%
active: [5] -20% | [20] -41.5% | [11] -34.4% | [12] 9.37% | [16] -92.6%

CCN(CC)c1ccc(C(=N)c2ccc(N(CC)CC)cc2)cc1
inactive: [2] 12.4% | [5] 10% | [8] 12.1%
active: [1] -66.6% | [3] 0.751% | [4] -33.6% | [6] -9.36% | [7] -44.3% | [9] -23.5% | [11] -32.1% | [12] -8.61% | [19] -22.1% | [14] -36.6% | [15] -24.8% | [16] -38.3% | [17] -47.2% | [18] -49.9%

COc1ccc(NC(=O)CSc2nc(-c3ccc(OC)c(OC)c3)cc(-c3cc(OC)c(OC)c(OC)c3)n2)cc1
inactive: [1] 89% | [2] 108% | [3] 93.9% | [4] 35.4% | [5] 96.8% | [6] 83.8% | [7] 99.8% | [8] 101% | [9] 84.8% | [10] 104% | [11] 78.2% | [12] 94.2% | [19] 99.1% | [13] 106% | [14] 109% | [15] 122% | [16] 114% | [17] 90.8% | [18] 98.7%

CC(C)(C)N1CCC1C(N)=O (centres undefined)
inactive: [1] 159% | [2] 92.2% | [3] 104% | [4] 131% | [5] 91.8% | [6] 83% | [7] 136% | [8] 93% | [9] 120% | [10] 115% | [11] 87.5% | [12] 102% | [19] 48.7% | [13] 104% | [14] 104% | [15] 265% | [16] 105% | [17] 111%
active: [18] -4.51%
